# Shiga inhibitor: Shiga toxin inhibition; Vero cells, Shiga toxin protein synthesis inhibition reporter; inhibition, % at 38.7 µM; 9.2% of 290,000 active; AID 2315; in the data active = inhibition mostly above about 28%, no sharp cut-off; inactive = mostly below about 43%; also: 0% is about no effect
# Cycloheximide cs: counter-screen for Shiga toxin inhibitors: cycloheximide protein synthesis inhibition | cell reporter, cycloheximide protein synthesis inhibition counterscreen | AID 2314 | 12% of 300,000 active | max response, %; in the data active = max response mostly above about 13%, no sharp cut-off; inactive = mostly below about 14%; also: read at 38.3 µM for the half of the compounds with a filed dose; 0% is about no effect
# LASV entry inh: inhibitors of Lassa virus binding or cell entry | Lassa virus pseudotype entry inhibition, cell reporter | Potency, µM (highest dose often 37.9 µM), for the others: at the highest dose activity change, negative = inhibition, actives largely listed as inhibitors | 1.2% of 300,000 active; calls by dose curve; tested in HEK293 cells; also: potency is read from the fitted curve at half-maximal effect; % is scaled to controls: 0 for no effect and ±100 for the full control effect; nearly all actives have a fitted effect of over 50% in size
# FMDV antiviral: antivirals against foot and mouth disease virus. FMDV antiviral cell-based qHTS. Potency, µM (series often up to 57.9 µM), without a hit: top-dose activity change, negative = inhibition, usual class: inhibitors. 1.2% of 410,000 active; calls by dose curve; tested in HEK293T cells; also: read-out not given here; potency is read from the fitted curve at half-maximal effect; % is scaled to controls: 0 for no effect and ±100 for the full control effect; nearly all actives have a fitted effect of over 45% in size
# MARV entry inh: Marburg virus entry inhibition | Marburg virus pseudotyped entry inhibition, cell reporter | Potency, µM (doses to about 37.8 µM), for the others: top-dose activity change, negative = inhibition, usual class: inhibitors | 1.8% of 300,000 active; calls by dose curve; tested in HEK293 cells; also: potency is read from the fitted curve at half-maximal effect; % is scaled to controls: 0 for no effect and ±100 for the full control effect
# HCV inhibitor: blocks hepatitis C virus | Potency, µM (top dose mostly 41.8 µM), inactives show at the top dose activity change, negative = inhibition, most hits filed as inhibitors | Huh7.5.1 HCVcc-Cre infection, luciferase reporter, 44 h | 3.4% of 340,000 active; active = well fitted inhibition curve with a large enough effect; inconclusive = small, poorly fitted or top-dose-only effect, or another doubt; inactive = no such curve, though single readings can be large or run the other way; also: potency is read from the fitted curve at half-maximal effect; % is scaled to controls: 0 for no effect and ±100 for the full control effect
#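 A cell-based infection assay in which seeded cells (1,000 per well) receive test compound after 4 h, are inoculated with HCVcc-Cre at approximately 0.5 moi, and are incubated 44 h before luminescence detection.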
# Numbers without * were called inactive; ? = inconclusive; / = not tested or not shown; [ ] = dose if it differs, or a comment. Most compounds without a hit are left out; they make up all but 13% or so of the library.
SMILES,Shiga inhibitor,Cycloheximide cs,LASV entry inh,FMDV antiviral,MARV entry inh,HCV inhibitor
NN=C(c1ccccc1)c1ccccc1,/,/,6%[46.1 µM],-5%,-8%[46.1 µM],10%
Cc1[nH][nH]c(=O)c1N=Nc1ccc(F)cc1,5,5,/,-2%,/,-1%
N=C1S/C(=C\c2ccc(-c3cccc(Cl)c3)o2)C(=O)N1c1nccs1,10,9,?,-8%,3.2µM*,14%
CCOc1ccc(Oc2nc(NC)nc(N3CCOCC3)n2)nn1,/,/,24%[46.1 µM],-8%,11%[46.1 µM],/
Cc1nn(Cc2ccc(Cl)c(Cl)c2)c(C)c1NC(=O)c1cc(CC(C)C)on1,2,-4,/,?,/,11µM*
COc1ccc(C(=O)Nc2ccc3c(c2)nc2n3CCSC2)cc1,86*,45*,-5%,12%,?,?
O=C(Nc1ccc(S(=O)(=O)N2CCCCC2)cc1)c1ccc(Cl)nc1,/,/,/,40µM*,/,?
Cc1ccc(OCC(=O)Nc2ccc(N3CCN(C(=O)c4ccco4)CC3)cc2)cc1C,22,-5,-20%,14µM*,?,-23%
O=C(NCc1ccccc1)c1ccc(Cl)c(NC2=NC3CS(=O)(=O)CC3S2)c1 (stereo not given),8,2,/,-3%,/,20%
c1ccc(-c2cc(-c3ccncc3)nc3ccc4ccccc4c23)cc1,-11,-2,-11%,?,?,10µM*
O=C(c1ccccc1)N1CCN(C(=O)c2cc3ccccc3oc2=O)CC1,4,-9,/,7%,14%[46.1 µM],8%
COc1ccc(C(=O)OCC(=O)c2ccc3[nH]c(=O)[nH]c3c2)c(OC)c1OC,/,/,/,-12%,/,-4%
COc1ccc(C(=O)/C=C/c2cn(CC(O)CN3CCc4ccccc43)c3ccccc23)cc1 (stereo not given),/,/,?,11%,?,/
Cc1ccc(CN(C)C(=O)CN2C(=O)NC3(CCCc4ccccc43)C2=O)c(C)c1 (stereo not given),/,/,/,0%,/,10µM*
Cc1nc2cc(-c3ccsc3-n3c(C)ccc3C)[nH]n2c(=O)c1Cl,-1,-4,-1%,32µM*,-30%,20%
CCOc1ccc([C@@H]2CC=C(C(=O)O)[C@H](c3ccc(Cl)cc3)N2S(=O)(=O)c2ccc(C)cc2)cc1,/,/,/,-5%,/,20%
CC(C)Cn1c(N)c(/C=N/NC(=O)c2ccc(Cl)cc2)c(=O)n(C)c1=O,-5,-5,-3%,-11%,16%[46.1 µM],-24%
O=C1CCCC2=C1C(c1ccccc1)C1=C(CCCC1=O)O2,17,-8,/,/,-1%,/
Cc1nc2ccc(C(=O)OCc3nnc(-c4ccc(Br)cc4)o3)cc2nc1C,-13,-4,-3%,-7%,?,-22%
Cc1ccccc1Cn1nnc(-c2ccc3c(c2)OCO3)n1,54*,49*,-20%,47%,-9%,?
CCc1cccc(CC)c1-n1nnc2c(sc3nc(C)cc(C)c32)c1=O,/,/,9%[46.1 µM],?,2%[46.1 µM],/
COc1cc(OC)c(OC)cc1/C=N/Nc1nc2ccccc2[nH]1,-2,-2,/,-8%,/,-8%
O=C(O)c1ccccc1OCc1nc2ccccc2s1,110*,65*,?,0%,-26%[46.1 µM],-1%
COc1ccc(S(=O)(=O)N(CC(=O)N2CCOCC2)Cc2ccccc2)cc1C,-9,-4,?,26%,-1%,-4%
COc1ccc(OC)c(NC(=O)c2cc3ccccc3cc2OC)c1,43,2,-3%[46.1 µM],-4%,24%[46.1 µM],?
SMILES,Shiga inhibitor,Cycloheximide cs,LASV entry inh,FMDV antiviral,MARV entry inh,HCV inhibitor
O=C(CN1C(=O)C2CCCCN2c2ccc(C(=O)N3CCCC3)cc21)NCc1cccc(F)c1 (stereo not given),/,/,7%[46.1 µM],23%,/,/
Cc1nc(CN(C)C(=O)CC2C(=O)NCCN2Cc2ccc(-c3ccccc3)cc2)cs1 (stereo not given),26*,18,-17%,?,10%,-17%
Cc1ccc(NC(=O)COc2ccccc2C#N)cc1S(=O)(=O)N1CCCCCC1,/,/,/,?,/,10µM*
Cc1nn(-c2ccccc2)c(C)c1C(=O)OCc1ccc(C#N)cc1,25,36*,/,-17%,/,13µM*
CN(C)c1ccc(N=Nc2ccccc2C(=O)OCC(=O)Nc2ccccc2C(F)(F)F)cc1,56*,37*,6%[46.1 µM],-2%,18%[46.1 µM],0%
CC(Sc1nnc2c(n1)[nH]c1ccccc12)C(=O)N(C)C1CCCCC1 (stereo not given),-9,-6,?,?,?,6.3µM*
COc1ccccc1N1CCN(C(=O)c2c(C)cc(=O)oc2C)CC1,23,4,4%,-9%,14%,9%
O=C(NNC(=O)c1cc2ccccc2oc1=O)c1ccccc1,62*,20*,?,31%,22%[46.1 µM],-5%
Cc1ccc(Cn2cc(C(=O)c3ccc(F)cc3)c(=O)c3cc4c(cc32)OCCO4)cc1,0,-3,5%[46.1 µM],-10%,-1%[46.1 µM],?
Cc1nn(C)cc1S(=O)(=O)NC1CCCC1,4,8,1%,10%,2%[46.1 µM],9%
CCN(c1ccccc1)S(=O)(=O)c1nnc(NC(=O)C(C)(C)C)s1,-5,-5,?,5%,/,6%
Cc1c(O)ccc(/C(Cc2ccc3ccccc3n2)=N\O)c1O,121,16,?,15%,-2%,11µM*
O=C(NC1CCCCC1)c1cc2ccccc2cc1O,34*,24*,2%,-5%,-19%,-28%
N#CC(c1ccc(Cl)nn1)c1ccc(Cl)cc1Cl (stereo not given),-16,1,?,46%,?,11µM*
O=C(O)C1CC(=O)n2c(nc3ccccc32)S1 (stereo not given),26,1,-2%,-16%,1%,21%
O=C(CN1C(=O)S/C(=C\c2cccc(Cl)c2)C1=O)NCCCn1ccnc1,-2,-5,/,-20%,/,10%
O=C(NCc1ccc(Cl)cc1)c1ccc2oc(=O)n(Cc3ccccc3)c2c1,/,/,?,-27%,/,/
Fc1ccc2[nH]c3c(Cl)ncnc3c2c1,-3,-7,/,-26%,/,7%
COc1cc(-c2noc(-c3nnn(-c4ccc(Cl)cc4)c3C)n2)cc(OC)c1OC,/,/,24%[46.1 µM],-28%,/,/
CCOC(=O)c1c(C(F)(F)F)cc(-c2ccc(F)cc2)nc1C,14,8,0%,8%,?,-13%
O=C(Nc1ccc(Cc2ccncc2)cc1)C1CCC(N2C(=O)C3C4C=CC(C4)C3C2=O)CC1 (stereo not given),16,-2,?,/,-30%,8.9µM*
CC(=O)Nc1ccc(NC(=O)c2nc(S(=O)(=O)Cc3cccc(C)c3)ncc2Cl)cc1,99*,46*,?,20µM*,-13%[46.1 µM],?
CC(Sc1nnnn1-c1ccc(O)cc1)C(=O)NNC(=O)c1ccc(F)cc1 (stereo not given),/,/,-7%,-7%,-13%,7.1µM*
Fc1ccc(-c2nnc(NC3=NCCCCC3)o2)cc1,-9,19,1µM*,10µM*,?,-15%
O=C(O)CCc1ccc(-c2cccs2)n1CC1CCCO1 (stereo not given),-12,-4,-9%,15%,10%,-2%
CCCC(=O)Nc1ccc2nc(SCC(=O)Nc3ccc(N4CCOCC4)c(Cl)c3)sc2c1,150*,52*,?,?,?,?
